In PubChem BioAssay (Tox21):
Values joined by “and” are separate entries in the source; they are usually repeats but may differ in a detail not shown here. Identical values can stand only once. Results filed as inconclusive are left out. A call without a number means that no potency is given here. Unmarked numbers belong to inactive results. Active and inactive are the calls of the source. The call rests on the fitted dose curve; in most records, active means well fitted cell-killing curve with a large enough effect in the repeat runs; inconclusive means weak or mixed curves, or effect the other way; inactive means flat fitted curve, though single readings scatter.

experiment: qHTS RealTime-Glo MT Cell Viability Assay in HepG2 cells - 40 hour (AID 1224870); settings: RealTime-Glo luminescence; series mostly up to 76.8 µM; activity change, negative = cytotoxic: at the top concentration; further: nearly all actives have a fitted effect of over 50% in size
Source text: National Center for Advancing Translational Sciences [NCATS]
NIH Chemical Genomics Center [NCGC]
U.S. Environmental Protection Agency [EPA]
National Institutes of Environmental Health Sciences [NIEHS]
National Toxicology Program [NTP]
U.S. Food and Drug Administration [FDA]
Measure of cell viability is critical in the cell-base assay. Analysis of cell viability is necessary for the characterization of cell responses to cytotoxic drugs and environmental stress. A RealTime-Glo MT Cell Viability Assay to monitor cell viability in real time of continues cell culture during 40 hours of compound treatment was used to screen Tox21 10K library compounds in HepG2 cells. The RealTime-Glo MT Cell Viability Assay is a nonlytic, homogeneous, bioluminescent method to measure cell viability in real time using a simple, plate-based method. The assay involves adding NanoLuc luciferase and a cell-permeant prosubstrate to cells in culture. Viable cells reduce the proprietary prosubstrate to generate a substrate for NanoLuc luciferase. This substrate diffuses from cells into the surrounding culture medium, where it is rapidly used by the NanoLuc Enzyme to produce a luminescent signal. The signal correlates with the number of viable cells, making the assay well suited for cytotoxicity studies.
Tox21 Assay Protocol Summary:
The mixture of HepG2 cell suspension and reagents were dispensed at 600cells/6 ul/well in 1536-well tissue culture treated black solid bottom plates using a Multidrop dispenser. After the assay plates were incubated at a 37 C/5% CO2 incubator for 5 hours, 23 nL of compounds dissolved in DMSO, positive and negative controls was transferred to the assay plate by a pintool work station. The plates were incubated at 37 C for 40 hours. The luminescence intensity were measured at 0h, 8h, 16h, 24h, 32h and 40h time points using ViewLux plate reader during compound treatment.
Potency means the concentration at half of the fitted maximal effect.

SMILES | Potency | activity change, negative = cytotoxic
CC(=O)Nc1c(I)c(NC(C)=O)c(I)c(C(=O)O)c1I | inactive | –
COc1ccc2cc(S(=O)(=O)N[C@H](CC(=O)N[C@H](Cc3ccc(CN4[C@H](C)CCC[C@@H]4C)cc3)C(=O)N(C)C(C)C)c3ccc4c(c3)OCO4)ccc2c1 | 52 µM (active) | –
CC/C(=C(\c1ccccc1)c1ccc(OCCN(C)C)cc1)c1ccccc1 | 24.5 µM (active) [middle of 4 runs] | –
CN(C)C(=O)Nc1ccc(Cl)c(Cl)c1 | inactive | –
CCCCNC(=O)NS(=O)(=O)c1ccc(C)cc1 | inactive | –
Cc1ccc(S(=O)(=O)O)cc1 | inactive | –
CN(C)CCOC(C)(c1ccccc1)c1ccccn1 (stereo not given) | inactive | –
CCCCC(CC)C(=O)O (stereo not given) | inactive | –
COc1cccc(O)c1O | – | -4.13%
Nc1ccc(O)c([N+](=O)[O-])c1 | – | -2.46%
O=C(O)CC(O)C(=O)O (stereo not given) | inactive | –
O=c1[nH]cnc2c1ncn2[C@H]1CC[C@@H](CO)O1 | inactive | –
F[B-](F)(F)F | inactive | –
Nc1c(N=Nc2ccc(-c3ccc(N=Nc4cc(S(=O)(=O)O)c5ccccc5c4N)cc3)cc2)cc(S(=O)(=O)O)c2ccccc12 | 48.9 µM (active) | –
CN1CCc2cccc3c2[C@H]1Cc1ccc(O)c(O)c1-3 | 18.3 µM (active) | –
NC1CCCCC1 | inactive | –
COc1ccc(OC(F)(F)F)cc1CN[C@H]1CCCN[C@H]1c1ccccc1 | 54.9 µM (active) | –
C1CCC(C(CC2CCCCN2)C2CCCCC2)CC1 (stereo not given) | 5.35 µM (active) | –
NS(=O)(=O)c1cc2c(cc1Cl)NCNS2(=O)=O | inactive | –
CCN(Cc1c(F)cccc1Cl)c1c([N+](=O)[O-])cc(C(F)(F)F)cc1[N+](=O)[O-] | – | 2.22%

SMILES | Potency | activity change, negative = cytotoxic
CCOC(N)=O | inactive | –
O=C1c2c(O)cccc2Cc2cccc(O)c21 | inactive | –
CC(=O)C(=O)O | inactive | –
C=C(C)C(=O)OCC(C)O (stereo not given) | inactive | –
OC[C@H]1O[C@H](O[C@]2(CCl)O[C@H](CCl)[C@@H](O)[C@@H]2O)[C@H](O)[C@@H](O)[C@H]1Cl | inactive | –
CC(=O)CCC(=O)O | inactive | –
O=c1[nH]cc(F)c(=O)[nH]1 | inactive | –
Oc1ccccc1 | inactive | –
O=C1NS(=O)(=O)c2ccccc21 | inactive | –
C/C=C/C=C/C(=O)O | inactive | –
O=C(Nc1ncc([N+](=O)[O-])s1)c1cccs1 | – | -18.4% [at 35.3 µM]
CCCCCCCCCCCCCCCC[N+](C)(C)Cc1ccccc1 | 14.2 µM (active) and 12.5 µM (active) and 8.49 µM (active) | –
CC(C)C(=O)Nc1ccc([N+](=O)[O-])c(C(F)(F)F)c1 | inactive | –
Cc1cc(=O)oc2cc(O)ccc12 | inactive | –
C=CCc1ccc(O)c(OC)c1 | inactive | –
C[C@](N)(Cc1ccc(O)c(O)c1)C(=O)O | inactive | –
Cc1ncc([N+](=O)[O-])n1C | inactive | –
CC1(C)O[C@@H]2C[C@H]3[C@@H]4CCC5=CC(=O)C=C[C@]5(C)[C@@]4(F)[C@@H](O)C[C@]3(C)[C@]2(C(=O)CO)O1 | inactive | –
CNNCc1ccc(C(=O)NC(C)C)cc1 | inactive | –
Cn1c(=O)c2c(ncn2C)n(C)c1=O | inactive | –
